Source: PubChem BioAssay AID1159580 (chemical genetic matrix, 2015)
“And” between values parts separate entries of the source, which are not always exact repeats. Equal values may be shown once. In all, about 5,500 compounds went through this assay and about 2,000 (36%) were called active. Roughly 18% stayed inconclusive and do not appear here. Rule as the data show it: active = normalized growth mostly below about 0.91 (no sharp cut-off); inconclusive = no clear call, values can overlap the other calls; inactive = mostly above about 0.92. The list shows a part of the results.

Assay: chemical genetic growth profiling, strain panel (AID 1159580);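 also: tested at 20 µM; growth read once vehicle control cultures reached saturation at 30 °C; 1 = growth at the plate median or of vehicle wells; lower values mean less growth of the strain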
Details: S. cerevisiae deletion strains, growth OD

Measured: normalized growth

CN(C)CCC(c1ccccc1)c1ccccn1 (centres undefined)
inactive: locus YAL013W, strain DEP1, active compounds read low 0.99 | locus YAL021C, strain ccr4, active compounds read low 1.02 | locus YAL026C, strain drs2, active compounds read low 1.02 | locus YAL030W, strain snc1, active compounds read low 1 | locus YAL040C, strain CLN3, active compounds read low 1.01 | locus YBL061C, strain skt5, active compounds read low 1.01 | locus YBR009C, strain hhf1, active compounds read low 1.01 | locus YBR021W, strain FUR4, active compounds read low 1.01 | locus YBR023C, strain chs3, active compounds read low 1.01 | locus YBR171W, strain sec66, active compounds read low 1.03 | locus YBR229C, strain ROT2, active compounds read low 1 | locus YBR231C, strain swc5, active compounds read low 1.01 | locus YBR279W, strain paf1, active compounds read low 1.01 | locus YCL011C, strain gbp2, active compounds read low 1.01 | locus YCL016C, strain dcc1, active compounds read low 1.02 | locus YCL029C, strain bik1, active compounds read low 1 | locus YCL061C, strain MRC1 (second series), active compounds read low 1.01 | locus YCL061C, strain MRC1, active compounds read low 1.01 | locus YCL069W, strain vba3, active compounds read low 1.01 | locus YCR088W, strain abp1, active compounds read low 1 | locus YDL005C, strain med2, active compounds read low 1.02 | locus YDL035C, strain GPR1, active compounds read low 1.01 | locus YDL040C, strain nat1, active compounds read low 1.01 | locus YDL074C, strain BRE1, active compounds read low 0.991 | locus YDL101C, strain DUN1, active compounds read low 1.01 | locus YDL134C, strain PPH21, active compounds read low 1.01 | locus YDL185W, strain tfp1, active compounds read low 1 | locus YDL192W, strain arf1, active compounds read low 1.01 | locus YDR001C, strain nth1, active compounds read low 1.01 | locus YDR069C, strain doa4, active compounds read low 0.994 | locus YDR101C, strain arx1, active compounds read low 1 | locus YDR137W, strain rgp1, active compounds read low 1.03 | locus YDR150W, strain NUM1, active compounds read low 1.01 | locus YDR159W, strain sac3, active compounds read low 1.02 | locus YDR162C, strain NBP2, active compounds read low 1.01 | locus YDR195W, strain ref2 0.981 | locus YDR297W, strain sur2, active compounds read low 1 | locus YDR318W, strain mcm21, active compounds read low 1.01 | locus YDR334W, strain swr1, active compounds read low 1.01 | locus YDR335W, strain msn5, active compounds read low 1.01 | locus YDR363W, strain ESC2, active compounds read low 1.05 | locus YDR388W, active compounds read low 1 | locus YDR392W, strain spt3, active compounds read low 0.973 | locus YDR502C, strain sam2, active compounds read low 0.994 | locus YEL003W, strain gim4, active compounds read low 0.993 | locus YEL037C, strain rad23, active compounds read low 1.02 | locus YEL061C, strain CIN8 (second series), active compounds read low 1.01 | locus YEL061C, strain CIN8, active compounds read low 1 | locus YER002W, strain NOP16, active compounds read low 1.01 | locus YER015W, strain faa2, active compounds read low 1.01 | locus YER016W, strain bim1, active compounds read low 1.01 | locus YER110C, active compounds read low 1 | locus YER111C, strain swi4, active compounds read low 1.03 | locus YER155C, strain BEM2 (second series), active compounds read low 1.02 | locus YER155C, strain BEM2, active compounds read low 1 | locus YER167W, strain BCK2, active compounds read low 1.01 | locus YFR010W, strain ubp6, active compounds read low 1.01 | locus YGL078C, strain dbp3, active compounds read low 0.991 | locus YGL086W, strain mad1, active compounds read low 0.997 | locus YGL167C, strain pmr1, active compounds read low 1.02 | locus YGL173C, strain kem1, active compounds read low 1.01 | locus YGL227W, strain vid30, active compounds read low 1.02 | locus YGL240W, strain doc1, active compounds read low 0.999 | locus YGL248W, strain PDE1, active compounds read low 1 | locus YGL253W, strain hxk2, active compounds read low 1.02 | locus YGR135W, strain pre9, active compounds read low 1.01 | locus YGR229C, strain SMI1, active compounds read low 0.992 | locus YGR252W, strain gcn5, active compounds read low 0.948 | locus YHR013C, strain ard1, active compounds read low 1.03 | locus YHR027C, strain rpn1, active compounds read low 1.03 | locus YHR030C, strain SLT2, active compounds read low 1.01 and 0.972 | locus YHR079C, strain IRE1 (second series), active compounds read low 1.01 | locus YHR079C, strain IRE1, active compounds read low 0.975 | locus YHR094C, strain hxt1, active compounds read low 1 | locus YHR129C, strain ARP1, active compounds read low 0.998 | locus YHR142W, strain chs7, active compounds read low 1.01 | locus YHR200W, strain rpn10, active compounds read low 0.998 | locus YIL066C, strain RNR3, active compounds read low 1.01 | locus YIL073C, strain SPO22, active compounds read low 1.04 | locus YIL125W, strain kgd1, active compounds read low 1.01 | locus YIR030C, strain dcg1, active compounds read low 1.01 | locus YJL092W, strain hpr5, active compounds read low 1.01 | locus YJL095W, strain BCK1 (second series), active compounds read low 1.01 | locus YJL095W, strain BCK1, active compounds read low 0.99 and 0.976 | locus YJL115W, strain asf1, active compounds read low 1.01 | locus YJL129C, strain trk1, active compounds read low 1.01 | locus YJL134W, strain LCB3, active compounds read low 1.01 | locus YJL154C, strain vps35, active compounds read low 1.01 | locus YJL164C, strain tpk1, active compounds read low 1.01 | locus YJL166W, strain qcr8, active compounds read low 1 | locus YJL168C, strain set2, active compounds read low 1.01 | locus YJL187C, strain SWE1 (second series), active compounds read low 1.01 | locus YJL187C, strain SWE1, active compounds read low 1 | locus YJR043C, strain POL32, active compounds read low 0.997
